Reference: PubChem BioAssay AID624021 (National Center for Advancing Translational Sciences (NCATS), 2012)
Records with an inconclusive call do not appear. Calls of active or inactive are those of the source. Calls come from the whole dose curve; as a rule, active = well fitted curve in the direction sought with a large enough effect; inconclusive = small, poorly fitted or top-dose-only effect, or another doubt; inactive = no such curve, though single readings can be large or run the other way.

These compounds were tested against Isocitrate dehydrogenase [NADP] cytoplasmic (Homo sapiens) (UniProt O75874) (assay: qHTS for Inhibitors of mutant isocitrate dehydrogenase 1 (IDH1): WT assay for probe SAR). Details: WT IDH1 enzyme, NADPH diaphorase/resazurin fluorescence; series mostly up to 100 µM.
Sequence of Isocitrate dehydrogenase [NADP] cytoplasmic (Homo sapiens) (O75874 whole entry, looked up): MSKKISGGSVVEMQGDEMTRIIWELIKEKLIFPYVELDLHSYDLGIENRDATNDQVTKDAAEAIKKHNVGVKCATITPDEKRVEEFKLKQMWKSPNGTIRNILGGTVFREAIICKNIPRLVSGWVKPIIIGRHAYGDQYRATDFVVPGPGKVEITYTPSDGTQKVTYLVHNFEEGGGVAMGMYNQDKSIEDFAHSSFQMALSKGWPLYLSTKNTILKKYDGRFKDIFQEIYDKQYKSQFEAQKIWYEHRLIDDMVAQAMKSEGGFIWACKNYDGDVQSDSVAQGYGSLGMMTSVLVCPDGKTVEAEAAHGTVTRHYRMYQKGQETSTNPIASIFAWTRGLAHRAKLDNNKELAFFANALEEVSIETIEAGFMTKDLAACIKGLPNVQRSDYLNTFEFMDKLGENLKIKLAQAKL
Source text: Malignant glioblastomas (WHO grade IV), including primary and secondary glioblastomas, are among the most lethal with a median survival of one year, and unfortunately they are also the most prevalent type of brain tumors. By and large the standard of care of gliomas remains the use of the oral alkylating agent temozolomide and radiotherapy following surgical tumor resection. There is an urgent unmet medical need for novel therapeutics for gliomas. IDH mutations occur in up to 70% of grade II-IV secondary glioblastomas, and IDH1 R132H is the most prevalent mutation. […] Wild-type (WT) IDH1 catalyzes the conversion of isocitrate to -ketoglutarate with the concomitant reduction of NADP+ to NADPH. In contrast, IDH1 R132H catalyzes the conversion of -ketoglutarate to 2-hydroxyglutarate (2-HG) with the concomitant oxidation of NADPH to NADP+ [5]. Recently, a second significant advancement for the field was the finding that IDH is an oncogene, and that its metabolic product 2-HG may contribute to the pathogenesis of IDH-mutated cancers. […] Although this link to cancer is tantalizing, the direct evidence of how 2-HG drives pathogenesis of gliomas and AML remains a subject of further research. The goal of this selectivity assay is to identify small-molecule inhibitors of WT IDH1 using a biochemical assay that measures product NADPH production through the use of a diaphorase/resazurin-coupled system. Inhibition of the WT IDH1 enzymatic reaction leads to a decrease in the amount of NADPH relative to a DMSO control and a concomitant decrease in the fluorescence of the diaphorase/resazurin enzyme product resorufin at 590 nm. Compounds were screened as concentration-titration series that ranged from 100 microM to 5 nM. NIH Molecular Libraries Probe Production Network [MLPCN] NIH Chemical Genomics Center [NCGC] MLSCN Grant: R03 DA032129 PI Name: Dr. Lenny Dang
Compounds or DMSO were dispensed into black, solid 96-well plates at 1 microL/well. Then, 40 microL/well enzyme buffer was dispensed in 20 mM Tris buffer, pH 7.5, containing final concentrations of 10 mM MgCl2, 20 mM NaCl, 0.05% BSA, 2 mM beta-ME and […] WT IDH1. These were incubated at RT for 60 minutes. The substrate and detection buffer (10 microL; 20 mM Tris buffer, pH 7.5, containing final concentrations of 10 mM MgCl2, 20 mM NaCl, 0.05% BSA, 0.05 mM NADP+, 0.00053 mM diaphorase, 0.04 mM resazurin and 0.07 mM isocitrate) was added to start the enzymatic reaction. The reaction progressed for 30 minutes at RT and which point 25 microL/well of 2% SDS was added as a stop solution. Following 1 minute of shaking on an oribital shaker, the fluorescence intensity was monitored on a Spectramax M5 plate reader (Ex 544, Em 590, bodipy filter). The %Activity was determined from the corrected fluorescence values. As no specific WT IDH1 inhibitors have been identified in the literature, 1x (0.65 nM) and 0x WT IDH1 enzyme controls (untreated) were included to normalize %Activity of identified inhibitors; 0x enzyme values corresponded to 100%Activity (full inhibition), while 1x WT IDH1 enzyme values were used to normalize 0%Activity (no inhibition ). Concentration-response curves were fitted to the signals arising from the resulting fluorescence. The concentration-response curves were then classified based on curve quality (r2), response magnitude and degree of measured activity, and compounds were subsequently categorized based on their curve class. […] Keywords: Isocitrate dehydrogenase, IDH1, IDH1 R132H, 2-HG, 2-hydroxyglutarate, AML, glioma, MLSMR, MLPCN, NIH Roadmap, qHTS, NCGC

outcome, inactive:
O=C(NC1CCCCC1)C(c1ccncc1)N(C(=O)Cc1cccs1)c1cccc(F)c1 (configuration not stated)
Cc1ccccc1C(C(=O)NCc1ccccc1)N(C(=O)Cc1cccs1)c1cccc(F)c1 (configuration not stated)
COc1cccc(C(C(=O)NC2CCCCC2)N(C(=O)c2cccs2)c2ccc3c(c2)OCO3)c1 (configuration not stated)
Cc1ccccc1C(C(=O)NC1CCCCC1)N(C(=O)c1ccccn1)c1cccc(F)c1 (configuration not stated)
Cc1ccccc1C(C(=O)NC1CCCC1)N(C(=O)Cc1cccs1)c1ccccc1 (configuration not stated)
Cc1ccccc1C(C(=O)NC1CCCC1)N(C(=O)Cc1cccs1)c1ccccc1F (configuration not stated)
O=C(NC1CCCCC1)C(C1CCCC1)N(C(=O)Cc1cccs1)c1cccc(F)c1 (configuration not stated)
COc1ccccc1CN(C(=O)Cc1cccs1)C(C(=O)NC1CCCCC1)c1ccccc1F (configuration not stated)
COc1cccc(N(C(=O)Cc2cccs2)C(C(=O)NC2CCCC2)c2ccccc2)c1 (configuration not stated)
Cc1nc(C)c(C(=O)N(c2cccc(F)c2)C(C(=O)NC2CCCCC2)c2ccccc2)s1 (configuration not stated)
COc1ccc(N(C(=O)Cn2cnc3ccccc32)C(C(=O)NC2CCCCC2)c2ccccc2)cc1 (configuration not stated)
COc1cc(OC)cc(N(C(=O)Cc2cccs2)C(C(=O)NC2CCCC2)c2ccccc2C)c1 (configuration not stated)
O=C(NC1CCCC1)C(c1ccccc1)N(C(=O)Cc1cccs1)c1cccc(F)c1 (configuration not stated)
Cc1ccccc1C(C(=O)NC(C)(C)C)N(C(=O)Cc1cccs1)c1cccc(F)c1 (configuration not stated)
Cc1ccccc1C(C(=O)N(C)C1CCCCC1)N(C(=O)Cc1cccs1)c1cccc(F)c1 (configuration not stated)
Cc1ccc(C(C(=O)NC2CCCC2)N(C(=O)Cc2cccs2)c2cccc(F)c2)o1 (configuration not stated)
O=C(NC1CCCC1)C(c1cccs1)N(C(=O)Cc1cccs1)c1cccc(F)c1 (configuration not stated)
Cc1ccccc1C(C(=O)NC1CCCCC1)N(C(=O)CNS(=O)(=O)c1ccccc1)c1cccc(F)c1 (configuration not stated)
COc1ccc(N(C(=O)C2COc3ccccc3O2)C(C(=O)NC2CCCCC2)c2ccccc2)cc1OC (configuration not stated)
COc1ccc(N(C(=O)Cc2cccs2)C(C(=O)NC2CCCC2)c2ccccc2C)cc1OC (configuration not stated)
Cc1ccccc1C(C(=O)NC1CCCCC1)N(C(=O)Cc1cccs1)C(C)C (configuration not stated)
COc1ccc(C(C(=O)NC2CCCC2)N(C(=O)Cc2cccs2)c2cccc(F)c2)cc1OC (configuration not stated)
